This is part of a sample that, as a whole, favours compounds with a hit. Of some 83,000 tested, about 20% had one in any assay.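 In brief: 96-well plates, 48 h treatment, single concentration, percent growth endpoint.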 Values without a mark were called inactive. The source made the active and inactive calls. The calls were made as follows: active = growth percent below 10; inactive = the rest.

Test systems include T-47D breast; BT-549 breast; MDA-MB-435 melanoma; SW-620 colon; MCF7 breast; HCT-116 colon; HCC-2998 colon; KM12 colon.
Common to all, as to experiment: NCI-60 one-dose screen, 48 h (100 = growth as untreated, 0 = no growth, -100 = all killed)
Settings in all cases: 10 µM

`CC1=CC2C(C(O)CC3(C)C2CC(C)C32OCOC23COCO3)C2(C)C/C(=C/O)C(=O)C=C12` (stereo not given): the growth is 24.3% in the assay on T-47D breast; 51.2% in the assay with BT-549 breast; 7.68% (active) in the assay with MDA-MB-435 melanoma; 5.28% (active) in the assay on SW-620 colon; 5.37% (active) in the assay on MCF7 breast; -70.2% (active) in the assay on HCT-116 colon. Further, the growth with HCC-2998 colon is 35%; in the assay on KM12 colon it was 12%.
As for `CCCN(CCC)C(=O)[C@H](CC)[C@@H]1CC[C@@H](C)[C@@H]([C@H](C)[C@@H](O)[C@@H](C)C(=O)[C@H](CC)C2O[C@]3(C=C[C@@H](O)[C@]4(CC[C@@](C)([C@H]5CC[C@](O)(CC)[C@H](C)O5)O4)O3)[C@H](C)C[C@@H]2C)O1` (stereo not given in full), the growth is 11.1% in the assay on T-47D breast; 6.17% (active) in the assay on BT-549 breast; 3.17% (active) with MDA-MB-435 melanoma; 9.23% (active) in the assay with SW-620 colon; -15.3% (active) in the assay on MCF7 breast; 6.43% (active) with HCT-116 colon. In addition, the growth in the assay on HCC-2998 colon was 4.75% (active); with KM12 colon, 19.9%.
Take `Cc1c2c[n+](C(C)C)ccc2c(C)c2c1[nH]c1ccccc12`: the growth was -13.7% (active) in the assay with T-47D breast; 2.83% (active) in the assay with BT-549 breast; 15.9% with MDA-MB-435 melanoma; 22% in the assay on SW-620 colon; 3.87% (active) in the assay with MCF7 breast; 20.1% with HCT-116 colon. The growth is 18.8% with HCC-2998 colon and 8.68% (active) in the assay on KM12 colon.
Consider `CNS(=O)(=O)Oc1ccc(-c2ccc3occc3c2)cc1`, for which the growth in the assay with T-47D breast is 89.1%; in the assay on BT-549 breast it was 91.5%; with MDA-MB-435 melanoma it was 100%; with SW-620 colon, 102%; with MCF7 breast it was 111%; with HCT-116 colon, 95.5%. Further, the growth with HCC-2998 colon was 96.5%; in the assay on KM12 colon it was 99%.
`CN1CCc2c(sc3nc4n(-c5ccc(Cl)cc5)c(=O)[nH]n4c(=O)c23)C1`: the growth in the assay on T-47D breast is 87.6%; with BT-549 breast, 94%; in the assay with MDA-MB-435 melanoma it was 103%; in the assay on SW-620 colon it was 109%; with MCF7 breast, 91.7%; in the assay on HCT-116 colon, 89.1%. Further, the growth is 102% in the assay on HCC-2998 colon and 100% in the assay with KM12 colon.
With `CC(C)(C)OC(=O)CN1CCc2c(sc3ncnc(N/N=C/c4cccc5ccccc45)c23)C1`, the growth is 26.4% with T-47D breast; 64.3% with BT-549 breast; 27.6% with MDA-MB-435 melanoma; 33.9% in the assay on SW-620 colon; 26% in the assay on HCT-116 colon; 44.1% in the assay with HCC-2998 colon. In addition, the growth in the assay on KM12 colon was 53.1%.
As to `CCc1ccc(-c2ccc(-n3nc(C)c4c(N)nc(Cc5ccccc5)nc43)cc2)cc1`, the growth is 49.7% in the assay on T-47D breast; 72% with BT-549 breast; 82.7% in the assay on MDA-MB-435 melanoma; 77.8% in the assay with SW-620 colon; 58.1% in the assay on MCF7 breast; 59.1% in the assay with HCT-116 colon. The results for the growth in the assay with HCC-2998 colon and with KM12 colon were 23.7% and 53.5%, respectively.
Turning to `CC(C)[N+]1(C)C2CC[C@@H]1CC(OC(=O)C(CO)c1ccccc1)C2` (stereo not given in full), the growth with T-47D breast is 96.6%; in the assay with BT-549 breast, 106%; in the assay on MDA-MB-435 melanoma, 104%; with SW-620 colon it was 101%; in the assay on MCF7 breast, 111%; in the assay with HCT-116 colon it was 107%. Further, the values for the growth in the assay with HCC-2998 colon and in the assay on KM12 colon were 103% and 115%, respectively.
For the compound `Cc1cc(C)nc(NS(=O)(=O)c2ccc(Nc3nc4nc(NCc5ccccc5)nc(-c5ccc(O)cc5)c4c(=O)[nH]3)cc2)n1`, the growth was 25.1% in the assay with T-47D breast; 34% in the assay with BT-549 breast; 32.1% in the assay on MDA-MB-435 melanoma; 11.2% with SW-620 colon; 16.1% in the assay with MCF7 breast; 19.5% in the assay on HCC-2998 colon. Further, the growth in the assay with KM12 colon is 29.6%.
On to `O=C1/C(=C/c2cccc(F)c2)Cc2ccccc21`, for which the growth in the assay with T-47D breast is 103%; in the assay with BT-549 breast it was 106%; with MDA-MB-435 melanoma, 97.9%; in the assay on SW-620 colon it was 102%; with MCF7 breast it was 25.1%; in the assay with HCC-2998 colon, 97.1%. Besides, in the assay on KM12 colon, the growth was 98.7%.
`COc1ccc(/C=C2/SC(=S)NC2=O)c(OC)c1OC`: the growth in the assay with T-47D breast was 63.2%; with BT-549 breast it was 91.1%; in the assay with MDA-MB-435 melanoma it was 78.5%; with SW-620 colon, 93.9%; in the assay with MCF7 breast it was 80.4%; with HCT-116 colon it was 85.8%. Besides, the growth with HCC-2998 colon is 82.3%; in the assay on KM12 colon, 93.3%.
With `Nc1ccccc1NC(=O)c1ccc(CCCC(=O)Nc2ccc(C3CC3N)cc2)cc1` (stereo not given), the growth in the assay on T-47D breast was 7.85% (active); in the assay with BT-549 breast, 47.4%; with MDA-MB-435 melanoma, 18%; with SW-620 colon, 14.9%; with HCT-116 colon, 8.68% (active); with HCC-2998 colon it was 19.5%. Moreover, the growth with KM12 colon is 45.2%.
Take `CCCCC/C=C/C/C=C/CCCCCCCC1=NC(C)(C)CN1C(C)C`: the growth in the assay with T-47D breast is 16.5%; with BT-549 breast, 77.8%; with MDA-MB-435 melanoma, 15.9%; in the assay on SW-620 colon, -70.3% (active); in the assay with MCF7 breast, -16.4% (active); with HCT-116 colon it was -36.8% (active). Moreover, the growth in the assay on HCC-2998 colon was -9.05% (active); in the assay on KM12 colon, -92% (active).
`CCCCCC(=O)O[C@]1(C(C)=O)CCC2C3CCC4=CC(=O)CC[C@]4(C)C3CC[C@@]21C` (stereo not given in full): the growth with T-47D breast is 28.6%; with BT-549 breast, 31.1%; in the assay with MDA-MB-435 melanoma, 28.4%; in the assay on SW-620 colon it was 29.5%; in the assay on MCF7 breast it was 13.4%; in the assay on HCT-116 colon, 11.5%. The growth is 26.2% in the assay on HCC-2998 colon and 28.7% with KM12 colon.
On to `CC1/C=C/C=C/C=C/C=C/C=C/C=C/C=C/C(O[C@@H]2O[C@H](C)[C@H](O)[C@@H](O)[C@@H]2N)CC(O)C(C(=O)O)C(O)CC(=O)CC(O)CC(O)CC(O)CC(=O)CCCC(=O)CC(=O)OC1C(C)CC(C)C(O)CC(=O)c1ccc(N)cc1` (stereo not given in full), for which the growth is -87.1% (active) with T-47D breast; -93% (active) in the assay on BT-549 breast; -93% (active) in the assay with MDA-MB-435 melanoma; -95.3% (active) in the assay with SW-620 colon; -90.7% (active) with HCT-116 colon; -98.1% (active) in the assay with HCC-2998 colon. In addition, in the assay on KM12 colon, the growth was -96% (active).
